# Entries with a potency or affinity are not part of this list. Results filed as inconclusive are left out. Values without a mark were called inactive.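 The calls were made as follows: active = signal loss with fitted half-maximal concentration at or below twice the top valid tested dose in every test run; inconclusive = runs disagree, flat 30 to 70% signal loss, or poor fit; inactive = all runs flat, opposite direction, or potency beyond limit.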
# Assay: HEK293T cytotoxicity, dose response, cytotoxicity control for miR-122 modulator project, cell-based, inhibitor set, cherry-pick, set 2 (AID 720697);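 also: 0% = median of neutral control wells and -100% = MG132 positive control wells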
# Settings: HEK293T viability, CellTiter-Glo luminescence, 48 h; series mostly up to 26 µM; activity change, negative = cytotoxicity: at the top concentration
row,Structure (SMILES),"activity change, negative = cytotoxicity"
1,COc1cc(-c2nnc(-c3ccco3)o2)ccc1OCc1ccccc1,-3.44%
2,COCC(=O)Nc1ccc2c(c1)C(=O)N(C)[C@@H]1CC[C@@H](CC(=O)NC3CCCC3)O[C@@H]1CO2,69.4% [at 23.5 µM]
3,COCCN(C[C@@H]1[C@@H](c2ccccc2)[C@H](CO)N1C(=O)C1CCC1)C(C)=O,170%
4,CCCNC(=O)C[C@H]1CC[C@H]2[C@@H](COc3ccc(NC(=O)c4cc(F)cc(F)c4)cc3C(=O)N2C)O1,87.8%
5,COc1ccc(N2CCc3c(C)nc4c(OC)cc(OC)cc4c32)c(OC)c1,-48.9%
6,CO[C@H]1CN(C)C(=O)c2cc(NC(C)=O)ccc2OC[C@@H](C)N(C(=O)CC2CC2)C[C@H]1C,61.8%
7,CC(=O)N(C[C@@H]1N[C@@H](CO)[C@H]1c1ccc(-c2ccccc2)cc1)C(C)C,51.5%
8,COc1ccc(C#Cc2ccc3c(c2)O[C@H](CN(C)C(=O)CN2CCOCC2)[C@H](C)CN([C@@H](C)CO)S3(=O)=O)cc1,86.8%
9,COC(=O)C[C@@H]1CC[C@@H]2[C@@H](COc3ccc(NS(=O)(=O)c4ccccc4F)cc3C(=O)N2C)O1,61.1%
10,CCN(C[C@H]1N[C@@H](CO)[C@@H]1c1ccc(C2=CCCC2)cc1)C(=O)c1ccncc1,50.2%
11,CCN(C[C@H]1[C@H](c2ccccc2)[C@@H](CO)N1S(C)(=O)=O)C(=O)C1CC1,126%
12,CCCNC(=O)C[C@@H]1CC[C@@H]2[C@H](COc3ccc(NC(=O)Nc4ccccc4F)cc3C(=O)N2C)O1,55%
13,O=C(CSc1nc2ccccc2s1)N1CCOCC1,56.6%
14,CNC(=O)C[C@H]1CC[C@H]2[C@H](COc3ccc(NC(=O)c4cccc(F)c4)cc3C(=O)N2C)O1,80%
15,CN1C(=O)c2cc(NC(=O)C3CCOCC3)ccc2OC[C@H]2O[C@H](CC(=O)NCc3ccc4c(c3)OCO4)CC[C@@H]21,128%
16,C[C@@H]1CN([C@@H](C)CO)S(=O)(=O)c2ccc(C#Cc3ccncc3)cc2O[C@@H]1CN(C)C(=O)C1CCOCC1,123%
17,COCC(=O)Nc1ccc2c(c1)C(=O)N(C)[C@@H]1CC[C@H](CC(=O)NCc3ccccc3F)O[C@H]1CO2,89%
18,C/C=C/c1ccc([C@@H]2[C@@H](CN(C)C(=O)CC)N(C(=O)NC(C)C)[C@H]2CO)cc1,128%
19,CN1C(=O)c2cc(NC(=O)c3cccs3)ccc2OC[C@@H]2O[C@@H](CC(=O)N3CCOCC3)CC[C@H]21,115% [at 23.5 µM]
20,CC(C)NC(=O)N1C[C@@H]2[C@H](c3ccccc31)[C@H](CO)N2Cc1ccccc1,3.17% [at 23.5 µM]

row,Structure (SMILES),"activity change, negative = cytotoxicity"
1,CCCNC(=O)C[C@@H]1CC[C@@H]2[C@H](COc3ccc(NC(=O)c4cc(F)cc(F)c4)cc3C(=O)N2C)O1,61.1%
2,Cc1cc(C)cc(NC(=O)c2ccc(CSc3nnc(C)s3)cc2)c1,133%
3,CCN(C[C@H]1N[C@@H](CO)[C@@H]1c1ccc(C2=CCCC2)cc1)C(=O)c1cccnc1,-38.7%
4,Cc1ccc(-c2cnc3c(c2)C(=O)N([C@H](C)CO)C[C@@H](C)[C@H](CN(C)CC2CCCCC2)O3)cc1,80.6%
5,Cc1cccc(NC(=O)Nc2ccc3c(c2)C(=O)N(C)[C@@H]2CC[C@H](CC(=O)NCc4ccccc4Cl)O[C@H]2CO3)c1,128%
6,Cn1c(NC(=O)c2ccco2)c(-c2ccccc2Cl)c(=O)c2ccccc21,10.7%
7,O=C(CC(F)(F)F)N1C[C@H]2[C@@H](c3ccccc31)[C@H](CO)N2C(=O)Cc1cccnc1,112%
8,CC(=O)N1[C@H](CO)[C@@H](c2ccccc2)[C@H]1CN(C)C(=O)CN1CCOCC1,36.2%
9,O=C(NCC(c1cccnc1)N1CCOCC1)NC1CCCCC1 (centres undefined),83.2%
10,COc1cccc(C(=O)Nc2ccc3c(c2)C(=O)N(C)[C@@H]2CC[C@H](CC(=O)NCc4ccc(F)cc4)O[C@@H]2CO3)c1,-15.2%
11,C[C@@H]1CN([C@H](C)CO)S(=O)(=O)c2ccc(C#Cc3ccccc3F)cc2O[C@@H]1CN(C)C(=O)Cc1ccncc1,20%
12,O=C(Cc1cccnc1)N1[C@@H](CO)[C@@H]2c3ccccc3NC[C@@H]21,133%
13,CNC(=O)C[C@H]1CC[C@H]2[C@H](COc3ccc(NC(=O)c4cccc(OC)c4)cc3C(=O)N2C)O1,66.9%
14,CC(=O)Nc1ccc(S(=O)(=O)Nc2ccc(S(=O)(=O)Nc3nc(C)cc(C)n3)cc2)cc1,100%
15,C=CCc1c(OC)ccc2ccc(=O)oc12,-1.92% [at 6 µM]
16,CN1C(=O)c2cc(NC(=O)c3ccc(F)cc3)ccc2OC[C@@H]2O[C@@H](CC(=O)O)CC[C@@H]21,121%
17,CN1C(=O)c2cc(NC(=O)c3cccc(F)c3)ccc2OC[C@@H]2O[C@H](CC(=O)NC3CCC3)CC[C@@H]21,-10.6%
18,COc1ccc(C(C#N)Nc2ccc(C)cc2)cc1 (centres undefined),1.55%
19,CCc1ccccc1NC(=O)CN(C)C(=O)Cn1ncc(Cl)c(Cl)c1=O,-65.2% [at 6 µM]
